Results on 40 molecules are retold here after the supplement of paper PMC3898565.

Structures can show the parent of a compound that is named as a salt. ± gives the uncertainty stated by the source.
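Further: viable cell number estimated from Alamar Blue fluorescence read at 560/90, part of a single-dose primary screen of an FDA-approved drug library.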

The subject of this experiment is U87. Briefly: cell viability relative to vehicle control; higher = less growth inhibition (less active). As to conditions: 10 µM; 72 h.
As for `CC(Cc1ccccc1)(NC(=O)CN)c1ccccc1` (racemic), the cell viability amounted to 93.1 ± 3.1%. Then `CCc1oc2ccccc2c1C(=O)c1cc(Br)c(O)c(Br)c1`, with 107.7 ± 0.81%; and `Cc1cccc(CCN2CCC(C(=O)c3ccc(NS(C)(=O)=O)cc3)CC2)n1`, with 102.6 ± 0.96%; and `O=C1[C@H](CC[C@H](O)c2ccc(F)cc2)[C@@H](c2ccc(O)cc2)N1c1ccc(F)cc1`, with 99.1 ± 2.4%.

Turning to `CCCc1nc2c(C)cc(-c3nc4ccccc4n3C)cc2n1Cc1ccc(-c2ccccc2C(=O)O)cc1`, the cell viability stood at 98.3 ± 2.2%. Then `Nc1c2c(nc3ccccc13)CCCC2`, with 110 ± 18%; and `CC1(C)S[C@@H]2[C@H](/N=C/N3CCCCCC3)C(=O)N2[C@H]1C(=O)O`, with 104 ± 2.1%; and `COc1cccc2c1C(=O)c1c(O)c3c(c(O)c1C2=O)C[C@@](O)(C(=O)CO)C[C@@H]3O[C@H]1C[C@H](N)[C@@H](O)[C@H](C)O1`, with 23.3 ± 0.39%.

Take `CCCc1nc(C)c2c(=O)nc(-c3cc(S(=O)(=O)N4CCN(CC)CC4)ccc3OCC)[nH]n12`: the cell viability came to 107.7 ± 0.41%. With `COc1ccccc1N1CCN(CC(O)COc2cccc3ccccc23)CC1` (stereo not given) the figure was 99.6 ± 1.9%.

`CC(=O)CCCCn1cnc2c1c(=O)n(C)c(=O)n2C`: the cell viability turned out to be 105 ± 1.2%. With `CN(Cc1cnc2nc(N)nc(N)c2n1)c1ccc(C(=O)N[C@@H](CCC(=O)O)C(=O)O)cc1` the figure was 72.9 ± 0.73%; with `C=CC1=C(C(=O)O)N2C(=O)[C@@H](NC(=O)/C(=N\O)c3csc(N)n3)[C@H]2SC1`, 107 ± 1.5%; with `CC(C)(C)NC(=O)[C@H]1CC[C@H]2[C@@H]3CC[C@H]4NC(=O)C=C[C@]4(C)[C@H]3CC[C@]12C`, 104.8 ± 0.76%. With `CC(=O)SCC(Cc1ccccc1)C(=O)NCC(=O)OCc1ccccc1` (stereo not given) the figure was 103 ± 2%. Then `CCCN1CCCC[C@H]1C(=O)Nc1c(C)cccc1C`, with 107 ± 1.1%; and `COc1cc(CNC(=O)CCCC/C=C/C(C)C)ccc1O` [Capsaicin], with 109 ± 1.5%; and `COc1ccccc1OCC(O)CN1CCN(CC(=O)Nc2c(C)cccc2C)CC1` (stereo not given) [Ranolazine dihydrochloride], with 102.8 ± 0.94%. As for `CCC1=C[C@H]2CN(C1)Cc1c([nH]c3ccccc13)[C@@](C(=O)OC)(c1cc3c(cc1OC)N(C)[C@H]1[C@@](O)(C(=O)OC)[C@H](OC(C)=O)[C@]4(CC)C=CCN5CC[C@]31[C@@H]54)C2` [Vinorelbine Bitatrate], the cell viability stood at 18 ± 5%.

As to `C[C@@H](O)[C@H]1C(=O)N2C(C(=O)O)=C(S[C@@H]3CN[C@H](C(=O)N(C)C)C3)[C@H](C)[C@H]12`, the cell viability is 106.4 ± 0.79%. With `Cc1nc2ccccn2c(=O)c1CCN1CCC(C(=O)c2ccc(F)cc2)CC1` the figure was 97.4 ± 1.5%; with `Nc1ccc(O)c(C(=O)O)c1` [5-Amino-2-hydroxy-benzoic acid], 102.5 ± 0.14%; with `O=C(O[C@@H]1Cc2c(O)cc(O)cc2O[C@@H]1c1cc(O)c(O)c(O)c1)c1cc(O)c(O)c(O)c1` [Epigallocatechin gallate], 77.8 ± 4.2%. With `CC1=C(C(=O)O)N2C(=O)[C@@H](NC(=O)[C@H](N)c3ccccc3)[C@H]2SC1` [Cephalexin monohydrate] the figure was 100 ± 1.7%; with `C=CC[C@@H]1/C=C(\C)C[C@H](C)C[C@H](OC)[C@H]2O[C@@](O)(C(=O)C(=O)N3CCCC[C@H]3C(=O)O[C@H](/C(C)=C/[C@@H]3CC[C@@H](O)[C@H](OC)C3)[C@H](C)[C@@H](O)CC1=O)[C@H](C)C[C@@H]2OC`, 101.8 ± 0.73%; with `COCCCC/C(=N\OCCN)c1ccc(C(F)(F)F)cc1` [Fluvoxamine], 106 ± 1.5%. With `CN(CCCN1c2ccccc2CCc2ccccc21)CC(=O)c1ccc(Cl)cc1` the figure was 107 ± 2.2%. Regarding `C#C[C@]1(O)CC[C@H]2[C@@H]3[C@H](C)CC4=C(CCC(=O)C4)[C@H]3CC[C@@]21C`, the cell viability amounted to 106 ± 2.1%. Then `C[C@@H]1C[C@H]2[C@@H]3CCC4=CC(=O)C=C[C@]4(C)[C@@]3(F)[C@@H](O)C[C@]2(C)[C@H]1C(=O)CO`, with 106 ± 0.2%. With `C[C@H]1COc2c(C3(N)CC3)c(F)cc3c(=O)c(C(=O)O)cn1c23` the figure was 101.8 ± 0.5%. Then `CC(C)(C)NC(=O)[C@@H]1C[C@@H]2CCCC[C@@H]2CN1C[C@@H](O)[C@H](Cc1ccccc1)NC(=O)[C@H](CC(N)=O)NC(=O)c1ccc2ccccc2n1`, with 96.4 ± 2.6%; and `Cc1nccn1CC1CCc2c(c3ccccc3n2C)C1=O` (stereo not given) [Ondansetron], with 99.8 ± 1.5%; and `Fc1ccc([C@@H]2CCNC[C@H]2COc2ccc3c(c2)OCO3)cc1`, with 104.5 ± 1%. As for `CN=C(N)NCCC[C@H](N)C(=O)O` [L-Ornithine, N5-[imino(methylamino)methyl]-[CAS]], the cell viability was determined as 104.9 ± 0.88%. Then `CN1CCCCC1CCN1c2ccccc2Sc2ccc([S+](C)[O-])cc21` (stereo not given) [Mesoridazine], with 105 ± 2.8%; and `CC(=O)Oc1ccccc1C(=O)Nc1ncc([N+](=O)[O-])s1`, with 103 ± 2.3%.

Turning to `Nc1ccn([C@@H]2O[C@H](CO)[C@@H](O)[C@@H]2O)c(=O)n1` [2(1H)-Pyrimidinone, 4-amino-1-D-arabinofuranosyl- [CAS]], the cell viability is 47.5 ± 2.9%. Then `CC(=O)OCC(=O)NCCCOc1cccc(CN2CCCCC2)c1`, with 102 ± 1.4%; and `COc1cc2c(cc1OC)C(=O)C(CC1CCN(Cc3ccccc3)CC1)C2` (stereo not given) [Donepezil], with 99.1 ± 1.4%. Consider `Clc1ccc2c(c1)CCc1cccnc1C2=C1CCNCC1`, for which the cell viability stood at 101.5 ± 0.94%.
